Assay results published in PubChem BioAssay.
Activity calls are given as the source filed them. Unless noted, no rule for the calls is given here.

How the values were obtained:
[1] = tested on: Wnt5a (protein binding on small-molecule microarray); test: Wnt5a binders on small-molecule microarray, primary screen, biophysical, 635/667 nm fluorescence (AID 1142); details: 635 nm fluorescence, higher = more signal;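 also: fluorescence read at 667 nm with signal to noise per printed feature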
[2] = cell viability in Huh7 cells, primary screen, cytotoxicity control for HCV replication inhibitor project, CellTiter-Glo luminescence, basal, 48 h (AID 1143); details: Huh7 HCV replicon, higher = more signal, called active from +8 up or from −8 down;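 also: Huh7 hepatoma cells carrying a hepatitis C replication reporter with no stimulus; test concentration not given here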
[3] = P. aeruginosa biofilm formation inhibitors, primary screen, PAO1 strain, BacTiter-Glo luminescence, LB-PBS (AID 1144); details: 12 h, higher = more signal
[4] = CREB reporter modulators without forskolin, primary screen, cell-based, PC12, CRE-LacZ reporter, unstimulated (AID 1145); details: no forskolin, luminescence, 4.5 h, higher = more signal, called active from +8 up or from −8 down
[5] = CREB reporter modulators under forskolin, primary screen, cell-based, PC12, CRE-LacZ reporter, forskolin-stimulated (AID 1146); details: luminescence, 4.5 h, higher = more signal, called active from +8 up or from −8 down;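 also: PC12 cells with 6xCRE LacZ reporter stimulated by forskolin 10 µM; beta-galactosidase reporter signal reflecting CREB driven transcription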
[6] = molecular target: Streptavidin (Streptomyces avidinii) (UniProt P22629); test: streptavidin binders on small-molecule microarray, primary screen, artefact control for SMM compound annotation, biophysical, 635/667 nm fluorescence (AID 1147); details: streptavidin binding, higher = more signal;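 also: signal reflects streptavidin binding to arrayed compounds as a control protein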
[7] = small-molecule binders of probe aInhba, primary screen, biochemical, small-molecule microarray, 635/667 nm fluorescence (AID 1148); details: higher = more signal;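 also: score merges 667nm spot fluorescence with signal-to-noise for antibody binding to printed compounds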
[8] = molecular target: Torsin-1A (Homo sapiens) (UniProt O14656); test: torsin A binders from cell lysate, primary screen, small-molecule microarray, wild-type, 635/667 nm (AID 1149); details: COS7 hTOR1A-WT lysate, 635 nm fluorescence, higher = more signal
[9] = molecular target: Torsin-1A (Homo sapiens) (UniProt O14656); test: small-molecule binders of mutant TOR1A in lysate, primary screen, cell lysate, small-molecule microarray, COS7 lysate, 635/667 nm fluorescence (AID 1150); details: COS7 hTOR1A mutant lysate, 635 nm fluorescence, higher = more signal;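 also: score pools 667 nm emission and signal to noise measuring lysate protein binding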
[10] = tested on: Sonic hedgehog protein (Shh); test: small-molecule binders of Shh protein, primary screen, biochemical, small-molecule microarray, 635/667 nm fluorescence (AID 1151); details: small-molecule microarray binding, 635 nm fluorescence; higher = more signal;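 also: Shh protein binding to compounds spotted on small-molecule microarray slides; score combines spot fluorescence intensity with signal-to-noise across triplicate slides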
[11] = E. coli DRC41 culture turbidity changes, primary screen, E. coli filamentation inducer project, strain DRC41, OD650, 48 h (AID 1152);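 also: E. coli MC1000 strain DRC41 lacking acrAB efflux pump and sulA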; details: E. coli DRC41 (acrAB sulA), higher = more signal, called active from +8 up or from −8 down
[12] = small-molecule binders of probe aLefty1, primary screen, biochemical, small-molecule microarray, 635/667 nm fluorescence (AID 1153); details: higher = more signal;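 also: score merges spot fluorescence with signal-to-noise ratio from the scanned slide images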
[13] = PSAC antagonists in infected red cells, primary screen, cell-based, P. falciparum Indochina, OD700, 1 h (AID 1154); details: P. falciparum Indochina infected RBC osmotic lysis, higher = more signal, called active from +8 up or from −8 down
[14] = PSAC antagonists in infected red cells, primary screen, cell-based, P. falciparum Indochina, OD700, 2 h (AID 1155);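 also: lysis reports solute entry through the parasite surface anion channel PSAC; channel blockers reduce lysis of infected cells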; details: P. falciparum Indochina infected erythrocytes, osmotic lysis OD700; higher = more signal, called active from +8 up or from −8 down
[15] = osmotic lysis modulators in infected erythrocytes, primary screen, PSAC antagonist project, cell-based, P. falciparum Indochina, OD700, 3 h (AID 1156); details: higher = more signal, called active from +8 up or from −8 down
[16] = PSAC antagonists in infected red cells, primary screen, cell-based, P. falciparum Indochina, OD700, 18 h (AID 1157); details: P. falciparum Indochina infected erythrocytes, osmotic lysis OD700, 18 h; higher = more signal, called active from +8 up or from −8 down
[17] = modulators of S6 phosphorylation in cells, primary screen, cell-based, A549, cytoblot, luminescence, serum-stimulated (AID 1158); details: A549 phospho-S6 cytoblot, 5 h, higher = more signal;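 also: serum-stimulated A549 lung adenocarcinoma cells; signal is phosphorylated S6 detected by cytoblot immunostaining with HRP secondary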
[18] = molecular target: NADPH oxidase 2 (Homo sapiens) (UniProt P04839); test: NOX2-dependent H2O2 signal modulators, primary screen, NOX inhibitor project, cell-based, HEK293-NOX2, PMA-stimulated, Amplex Red fluorescence (AID 1159); details: 45 min, higher = more signal, called active from +8 up or from −8 down; also: test concentration not given here
[19] = molecular target: NADPH oxidase 4 (Homo sapiens) (UniProt Q9NPH5); test: NOX4-dependent H2O2 signal modulators, primary screen, NOX inhibitor project, cell-based, HEK293-NOX4, tetracycline-induced, Amplex Red fluorescence (AID 1160); details: 45 min, higher = more signal, called active from +8 up or from −8 down
[20] = molecular target: NADPH oxidase 5 (Homo sapiens) (UniProt Q96PH1); test: NOX5-dependent H2O2 signal modulators, primary screen, NOX inhibitor project, cell-based, HEK293-NOX5, Amplex Red fluorescence (AID 1161); details: HEK293-NOX5, ionomycin, 45 min, higher = more signal
NADPH oxidase 5 (Homo sapiens), sequence (Q96PH1 whole entry, looked up): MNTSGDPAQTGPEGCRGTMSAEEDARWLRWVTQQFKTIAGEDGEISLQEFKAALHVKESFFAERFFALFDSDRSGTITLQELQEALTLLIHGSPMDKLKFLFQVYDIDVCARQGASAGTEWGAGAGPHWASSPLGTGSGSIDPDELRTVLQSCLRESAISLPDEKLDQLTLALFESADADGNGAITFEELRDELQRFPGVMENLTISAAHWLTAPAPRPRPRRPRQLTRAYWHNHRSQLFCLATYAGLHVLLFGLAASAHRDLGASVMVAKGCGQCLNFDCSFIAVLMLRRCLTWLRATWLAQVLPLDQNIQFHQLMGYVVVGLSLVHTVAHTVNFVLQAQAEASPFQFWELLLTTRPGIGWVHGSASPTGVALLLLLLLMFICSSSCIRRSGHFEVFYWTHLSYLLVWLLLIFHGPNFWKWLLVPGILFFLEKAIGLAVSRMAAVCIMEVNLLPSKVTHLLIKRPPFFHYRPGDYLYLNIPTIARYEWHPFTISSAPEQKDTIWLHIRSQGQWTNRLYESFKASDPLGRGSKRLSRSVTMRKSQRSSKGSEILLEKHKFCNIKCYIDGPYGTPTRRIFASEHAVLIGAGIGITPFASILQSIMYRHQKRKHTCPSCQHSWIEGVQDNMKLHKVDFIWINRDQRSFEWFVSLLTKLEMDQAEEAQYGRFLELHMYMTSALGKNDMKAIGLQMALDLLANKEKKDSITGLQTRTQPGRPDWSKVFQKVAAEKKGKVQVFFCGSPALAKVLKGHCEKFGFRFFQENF

Streptavidin (Streptomyces avidinii), sequence (P22629 whole entry, looked up): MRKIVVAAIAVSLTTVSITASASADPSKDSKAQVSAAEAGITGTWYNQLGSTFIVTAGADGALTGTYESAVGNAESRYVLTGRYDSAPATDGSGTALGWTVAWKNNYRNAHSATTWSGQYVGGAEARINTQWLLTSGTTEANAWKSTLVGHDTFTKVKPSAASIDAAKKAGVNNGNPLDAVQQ
NADPH oxidase 2 (Homo sapiens), sequence (P04839 whole entry, looked up): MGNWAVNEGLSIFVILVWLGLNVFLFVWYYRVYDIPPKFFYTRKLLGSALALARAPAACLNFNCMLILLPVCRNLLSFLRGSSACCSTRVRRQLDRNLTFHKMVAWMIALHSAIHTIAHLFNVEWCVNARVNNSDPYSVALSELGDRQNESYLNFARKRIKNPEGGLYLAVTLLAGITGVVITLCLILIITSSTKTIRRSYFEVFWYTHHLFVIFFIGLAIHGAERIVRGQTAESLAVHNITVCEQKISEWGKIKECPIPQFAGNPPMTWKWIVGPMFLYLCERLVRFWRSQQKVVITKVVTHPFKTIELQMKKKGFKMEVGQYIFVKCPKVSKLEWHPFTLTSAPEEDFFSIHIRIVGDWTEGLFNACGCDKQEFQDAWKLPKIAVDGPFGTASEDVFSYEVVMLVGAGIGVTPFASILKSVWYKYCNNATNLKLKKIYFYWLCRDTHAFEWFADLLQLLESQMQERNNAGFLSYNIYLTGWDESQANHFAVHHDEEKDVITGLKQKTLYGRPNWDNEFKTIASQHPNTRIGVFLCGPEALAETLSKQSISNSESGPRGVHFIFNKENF
NADPH oxidase 4 (Homo sapiens), sequence (Q9NPH5 whole entry, looked up): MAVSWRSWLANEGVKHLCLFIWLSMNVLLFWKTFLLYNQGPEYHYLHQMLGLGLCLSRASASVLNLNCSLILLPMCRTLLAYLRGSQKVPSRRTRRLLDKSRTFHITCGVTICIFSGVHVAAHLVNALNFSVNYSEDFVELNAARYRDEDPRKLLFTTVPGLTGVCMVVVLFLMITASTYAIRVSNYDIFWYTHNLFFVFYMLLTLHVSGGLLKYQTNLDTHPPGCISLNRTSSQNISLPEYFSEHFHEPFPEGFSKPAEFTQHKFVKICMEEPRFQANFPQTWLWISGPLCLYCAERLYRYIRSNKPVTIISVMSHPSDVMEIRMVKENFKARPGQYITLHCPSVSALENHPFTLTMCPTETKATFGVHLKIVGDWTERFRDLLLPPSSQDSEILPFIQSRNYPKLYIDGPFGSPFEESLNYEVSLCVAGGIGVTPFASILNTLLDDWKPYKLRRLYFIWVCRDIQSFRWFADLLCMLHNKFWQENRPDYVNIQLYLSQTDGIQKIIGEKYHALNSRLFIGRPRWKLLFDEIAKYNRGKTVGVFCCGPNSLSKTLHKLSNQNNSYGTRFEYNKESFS
Torsin-1A (Homo sapiens), sequence (O14656 whole entry, looked up): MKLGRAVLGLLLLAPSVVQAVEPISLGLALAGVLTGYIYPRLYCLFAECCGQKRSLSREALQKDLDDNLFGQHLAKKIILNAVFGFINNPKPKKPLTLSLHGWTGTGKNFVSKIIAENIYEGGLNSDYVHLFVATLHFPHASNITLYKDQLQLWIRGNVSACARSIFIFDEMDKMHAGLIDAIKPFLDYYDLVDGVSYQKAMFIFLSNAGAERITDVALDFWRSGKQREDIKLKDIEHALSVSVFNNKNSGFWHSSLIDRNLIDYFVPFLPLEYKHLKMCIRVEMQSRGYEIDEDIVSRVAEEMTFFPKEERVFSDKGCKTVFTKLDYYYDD

Which composite z-score [1] does the source give for C=CCN1C(=O)[C@@]2(CC=C)N=C(c3ccc(OCCCO)cc3)O[C@H]2c2ccccc21 here?
The composite z-score was 1.39.

And the z-score [2]?
Its z-score is -3.88 (inactive).

And the z-score [3]?
The z-score was -0.776 (inactive).

What about the z-score [4] of the same molecule?
Its z-score is 1.13 (inactive).

What about the z-score [5] of the same molecule?
Its z-score is -2.04 (inactive).

And the composite z-score [6]?
The composite z-score was 0.26.

What about the composite z-score [7] of the same molecule?
Its composite z-score is 0.33.

And the composite z-score [8]?
The composite z-score was 0.537.

What about the composite z-score [9] of the same molecule?
Its composite z-score is 0.658.

And the composite z-score [10]?
Its composite z-score is 1.47.

And the z-score [11]?
The z-score was 1.92 (inactive).

And the composite z-score [12]?
The composite z-score was 0.547.

What about the z-score [13] of the same molecule?
The z-score was 34.5 (active).

What about the z-score [14] of the same molecule?
Its z-score is 30.9 (active).

And the z-score [15]?
The z-score was 3.11 (inactive).

And the z-score [16]?
The z-score was 9.88 (active).

And the z-score [17]?
The z-score was 1.63.

And the z-score [18]?
Its z-score is -2.21 (inactive).

What about the z-score [19] of the same molecule?
Its z-score is 0.796 (inactive).

And the z-score [20]?
The z-score was -0.809.

Which composite z-score [1] does the source give for COC(=O)C(CC#Cc1ccc2c(c1)[C@]1(C(=O)N2)[C@H](C(=O)Nc2nc3ccccc3s2)[C@H]2C(=O)O[C@H](c3ccccc3)[C@H](c3ccccc3)N2[C@@H]1c1ccc(O)cc1)C(=O)OC here?
Its composite z-score is 0.533.

What about the z-score [2] of the same molecule?
The z-score was -1 (inactive).

What about the z-score [3] of the same molecule?
Its z-score is -0.672 (inactive).

And the z-score [4]?
Its z-score is 0.155 (inactive).

And the z-score [5]?
Its z-score is -0.669 (inactive).

What about the composite z-score [6] of the same molecule?
The composite z-score was 0.906.

And the composite z-score [7]?
Its composite z-score is 0.0487.

What about the composite z-score [8] of the same molecule?
The composite z-score was 0.71.

What about the composite z-score [9] of the same molecule?
Its composite z-score is 0.964.

And the composite z-score [10]?
Its composite z-score is 0.967.

What about the z-score [11] of the same molecule?
Its z-score is -1.2 (inactive).

What about the composite z-score [12] of the same molecule?
The composite z-score was 0.0809.

And the z-score [13]?
Its z-score is 1.14 (inactive).

And the z-score [14]?
The z-score was 0.922 (inactive).

What about the z-score [15] of the same molecule?
The z-score was -4.32 (inactive).

What about the z-score [16] of the same molecule?
The z-score was 1.3 (inactive).

What about the z-score [17] of the same molecule?
The z-score was 0.0065.

And the z-score [18]?
Its z-score is 1.28 (inactive).

And the z-score [19]?
The z-score was 0.602 (inactive).

And the z-score [20]?
Its z-score is -0.0824.

With COCCCNC(=O)[C@@]1(C)c2ccccc2C(=O)N(C(C)C)[C@H]1c1ccc(CO)cc1 as the molecule, how does the composite z-score [1] read?
The composite z-score was 0.292.

And the z-score [2]?
Its z-score is 0.169 (inactive).

What about the z-score [3] of the same molecule?
The z-score was 0.0334 (inactive).

What about the z-score [4] of the same molecule?
The z-score was 0.234 (inactive).

What about the z-score [5] of the same molecule?
The z-score was 0.174 (inactive).

What about the composite z-score [6] of the same molecule?
The composite z-score was 0.889.

What about the composite z-score [7] of the same molecule?
The composite z-score was 0.143.

What about the composite z-score [8] of the same molecule?
The composite z-score was -0.277.

And the composite z-score [9]?
Its composite z-score is 0.776.

What about the composite z-score [10] of the same molecule?
Its composite z-score is 1.38.

And the z-score [11]?
Its z-score is -0.794 (inactive).

What about the composite z-score [12] of the same molecule?
Its composite z-score is 0.163.

What about the z-score [13] of the same molecule?
Its z-score is 0.877 (inactive).

And the z-score [14]?
Its z-score is -0.057 (inactive).

And the z-score [15]?
The z-score was 0.386 (inactive).

And the z-score [16]?
The z-score was 0.743 (inactive).

What about the z-score [17] of the same molecule?
The z-score was -0.504.

What about the z-score [18] of the same molecule?
Its z-score is -0.636 (inactive).

What about the z-score [19] of the same molecule?
The z-score was 0.43 (inactive).

What about the z-score [20] of the same molecule?
Its z-score is -0.249.

For C=CC[C@]1(C(=O)NCc2ccccc2)N=C(c2ccc(OCCCO)cc2)O[C@H]1c1ccccc1N=[N+]=[N-], which composite z-score [1] is on record?
The composite z-score was 0.713.

What about the z-score [2] of the same molecule?
The z-score was -3.2 (inactive).

And the z-score [3]?
Its z-score is -0.00841 (inactive).

What about the z-score [4] of the same molecule?
Its z-score is 1.49 (inactive).

What about the z-score [5] of the same molecule?
The z-score was -0.967 (inactive).

What about the composite z-score [6] of the same molecule?
Its composite z-score is 2.21.

What about the composite z-score [7] of the same molecule?
The composite z-score was -0.0468.

And the composite z-score [8]?
The composite z-score was 0.818.

And the composite z-score [9]?
Its composite z-score is 0.787.

And the composite z-score [10]?
Its composite z-score is -0.231.

What about the z-score [11] of the same molecule?
The z-score was 0.0858 (inactive).

What about the composite z-score [12] of the same molecule?
Its composite z-score is 0.222.

And the z-score [13]?
The z-score was 31.8 (active).

And the z-score [14]?
The z-score was 27.1 (active).

And the z-score [15]?
Its z-score is 3.46 (inactive).

And the z-score [16]?
Its z-score is 6.96 (inactive).

And the z-score [17]?
Its z-score is 0.0617.

And the z-score [18]?
The z-score was -1.8 (inactive).

And the z-score [19]?
The z-score was 0.721 (inactive).

And the z-score [20]?
The z-score was -0.0713.
